Reference: ChEMBL document CHEMBL5606458, “ASAP - ZIKV NS2B-NS3 protease fluorescence single point” (2024)
Out of some 2,700 compounds screened, about 160 (5.9%) showed an effect of 50% or more. Many of the other results were omitted from the sample, so strong results are more common in it than they were.

Molecular target: Nonstructural protein 3 (Zika virus) (UniProt A0A024AXB9)
Sequence (A0A024AXB9 as listed by the source): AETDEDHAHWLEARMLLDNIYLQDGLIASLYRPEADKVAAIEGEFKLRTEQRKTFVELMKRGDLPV

For `O=C(Nc1ccc2c(c1)B(O)OC2)c1cccc(OCc2c(Cl)cccc2Cl)c1`, the inhibition (PRVABC59, Concentration 49.5 uM, Number of replicates 2.0, Standard deviation 1.6182218422548027 %) was 13.7%, the inhibition (PRVABC59, Concentration 99.01 uM, Number of replicates 2.0, Standard deviation 3.3767515547267357 %) was 18.1% and the inhibition (PRVABC59, Concentration 198.0 uM, Number of replicates 2.0, Standard deviation 1.8193304189589607 %) was 26.3%.
`C[C@@H](NC(=O)c1cc(Cl)ccc1NS(=O)(=O)c1ccc(Oc2ccccc2Cl)cc1)[C@H]1CCCO1` gave an inhibition (PRVABC59, Concentration 49.5 uM, Number of replicates 2.0, Standard deviation 0.31998022259385983 %) of 30.9%, an inhibition (PRVABC59, Concentration 99.01 uM, Number of replicates 2.0, Standard deviation 0.2133183501303701 %) of 35.1% and an inhibition (PRVABC59, Concentration 198.0 uM, Number of replicates 2.0, Standard deviation 0.1263515313886271 %) of 23.8%.
`CC[C@H]1CCN(C(=O)c2cc(Cl)ccc2NS(=O)(=O)c2ccc(Oc3ccccc3Cl)cc2)C1` was tested, and the inhibition (PRVABC59, Concentration 49.5 uM, Number of replicates 2.0, Standard deviation 0.8056939918249262 %) was 9.4%, the inhibition (PRVABC59, Concentration 99.01 uM, Number of replicates 2.0, Standard deviation 0.9468131045821944 %) was 15.3% and the inhibition (PRVABC59, Concentration 198.0 uM, Number of replicates 2.0, Standard deviation 0.6022197968075486 %) was 23.5%.
`O=C(c1cc(Cl)ccc1NS(=O)(=O)c1ccc(Oc2ccccc2Cl)cc1)N1CCCC1` was tested, and the inhibition (PRVABC59, Concentration 49.5 uM, Number of replicates 2.0, Standard deviation 2.8745469037851152 %) was 9.57%, the inhibition (PRVABC59, Concentration 99.01 uM, Number of replicates 2.0, Standard deviation 3.402955430557717 %) was 14.4% and the inhibition (PRVABC59, Concentration 198.0 uM, Number of replicates 2.0, Standard deviation 3.9207965622968795 %) was 20%.
`O=C(c1cc(Cl)ccc1NS(=O)(=O)c1ccc(Oc2ccccc2Cl)cc1)N1CCC[C@@H]1CO` showed an inhibition (PRVABC59, Concentration 49.5 uM, Number of replicates 2.0, Standard deviation 0.644882859919004 %) of 6.57%, an inhibition (PRVABC59, Concentration 99.01 uM, Number of replicates 2.0, Standard deviation 0.07876403049715877 %) of 37.2% and an inhibition (PRVABC59, Concentration 198.0 uM, Number of replicates 2.0, Standard deviation 0.031176529605690447 %) of 69.4%.
For `O=C(NC[C@H]1CCOC1)c1cc(Cl)ccc1NS(=O)(=O)c1ccc(Oc2ccccc2Cl)cc1`, the inhibition (PRVABC59, Concentration 49.5 uM, Number of replicates 2.0, Standard deviation 4.1620208465884945 %) was 16.4%, the inhibition (PRVABC59, Concentration 99.01 uM, Number of replicates 2.0, Standard deviation 1.5720504754733005 %) was 31.6% and the inhibition (PRVABC59, Concentration 198.0 uM, Number of replicates 2.0, Standard deviation 3.020626194849933 %) was 23.3%.
For `C[C@H]1COCCN1C(=O)c1cc(Cl)ccc1NS(=O)(=O)c1ccc(Oc2ccccc2Cl)cc1`, the inhibition (PRVABC59, Concentration 49.5 uM, Number of replicates 2.0, Standard deviation 0.03588483834653944 %) was 17%, the inhibition (PRVABC59, Concentration 99.01 uM, Number of replicates 2.0, Standard deviation 0.6631068200403265 %) was 40.8% and the inhibition (PRVABC59, Concentration 198.0 uM, Number of replicates 2.0, Standard deviation 0.09361590556282165 %) was 58.7%.
For `O=C(NC[C@H]1CCCO1)c1cc(Cl)ccc1NS(=O)(=O)c1ccc(Oc2ccccc2Cl)cc1`, the inhibition (PRVABC59, Concentration 49.5 uM, Number of replicates 2.0, Standard deviation 0.526737151348054 %) was 37%, the inhibition (PRVABC59, Concentration 99.01 uM, Number of replicates 2.0, Standard deviation 0.29372509619508946 %) was 35.9% and the inhibition (PRVABC59, Concentration 198.0 uM, Number of replicates 2.0, Standard deviation 0.7843616173322282 %) was 19.9%.
`O=C(c1cc(Cl)ccc1NS(=O)(=O)c1ccc(Oc2ccccc2Cl)cc1)N1CCC[C@H](O)C1` was tested, and the inhibition (PRVABC59, Concentration 49.5 uM, Number of replicates 2.0, Standard deviation 2.1414055085112063 %) was 8.55%, the inhibition (PRVABC59, Concentration 99.01 uM, Number of replicates 2.0, Standard deviation 0.8713297847731235 %) was 39.7% and the inhibition (PRVABC59, Concentration 198.0 uM, Number of replicates 2.0, Standard deviation 0.024611062132057417 %) was 79.8%.
`O=C(c1cc(Cl)ccc1NS(=O)(=O)c1ccc(Oc2ccccc2Cl)cc1)N1CC[C@H](CO)C1` gave an inhibition (PRVABC59, Concentration 49.5 uM, Number of replicates 2.0, Standard deviation 0.6366783858004793 %) of 4.61%, an inhibition (PRVABC59, Concentration 99.01 uM, Number of replicates 2.0, Standard deviation 1.3685297503351668 %) of 11.5% and an inhibition (PRVABC59, Concentration 198.0 uM, Number of replicates 2.0, Standard deviation 0.3954655654516591 %) of 72.9%.
